Source: the supplement of paper PMC13380429

System: Vero E6 infected with SARS-CoV-2
Assay: inhibition of SARS-CoV-2 cytopathic effect; higher = more antiviral protection, active = above 15
Details: 48 h

Measured: inhibition of SARS-CoV-2 cytopathic effect

Cc1nnc2ccc(-c3cccc(C(F)(F)F)c3)nn12
inactive: 1 nM -0.37% | 8.33 nM 3.68% | 100 nM 2.78% | 833.33 nM 1.93% | 10000 nM 2.16%

CC(C)NCC(O)c1ccc2ccccc2c1 (stereo not given) [pronethalol]
inactive: 1 nM 0.73% | 8.33 nM 1% | 100 nM -0.07% | 833.33 nM 0.3% | 10000 nM -1.64%

CC(C)n1c(=O)n(C(=O)N[C@H]2C[C@H]3CC[C@@H](C2)N3C)c2ccccc21
inactive: 1 nM 3% | 8.33 nM 1.63% | 100 nM -0.05% | 833.33 nM -0.36% | 10000 nM -2.53%

c1ccc(Oc2nc(NC3CCCCC3)c3[nH]cnc3n2)cc1
inactive: 1 nM 0.79% | 8.33 nM -0.47% | 100 nM -1.37% | 833.33 nM -1.49% | 10000 nM -6.42%

C=CC[N@@+]12CC[C@@]34c5ccccc5N5/C=C6/[C@H]7C[C@H]8[C@@]9(CC[N@@+]8(CC=C)C/C7=C/CO)c7ccccc7N(/C=C(/[C@@H](C[C@@H]31)/C(=C\CO)C2)[C@H]54)[C@@H]69 [alcuronium]
inactive: 1 nM 1.2% | 8.33 nM -0.77% | 100 nM -0.24% | 833.33 nM -0.81% | 10000 nM 4.13%

COc1cc(/C=C(\C#N)C(N)=O)cc(CSc2nc3ccccc3s2)c1O [tyrphostin-AG-825]
inactive: 1 nM 2.84% | 8.33 nM 1.12% | 100 nM 0.69% | 833.33 nM -0.02% | 10000 nM 0.99%

COc1ccccc1N1CCN(CCCCNC(=O)c2ccc(-c3ccc(C(C)=O)cc3)cc2)CC1
inactive: 1 nM -1.49% | 8.33 nM -3.1% | 100 nM -4.98% | 833.33 nM -6.69% | 10000 nM -6.57%

CCCCOc1cc(C(=O)OCCN(CC)CC)ccc1N [oxybuprocaine]
inactive: 1 nM 0.54% | 8.33 nM 0.93% | 100 nM 5.2% | 833.33 nM 3.06% | 10000 nM -0.68%

Cn1cc(-c2ccc(F)c(C(F)(F)F)c2)nc1C1CCN(c2ncnc3[nH]ncc23)CC1
inactive: 1 nM 0.45% | 8.33 nM -0.64% | 100 nM -1.2% | 833.33 nM -2.86% | 10000 nM -3.92%

NC(=O)c1ncn([C@@H]2O[C@H](CO)[C@@H](O)[C@H]2O)c1N [acadesine]
inactive: 1 nM 0.23% | 8.33 nM 2.34% | 100 nM 1.8% | 833.33 nM 0.21% | 10000 nM -1.3%

O=C(NCc1cccc(O)c1)Nc1nc(-c2ccncc2)cs1
inactive: 1 nM 1.7% | 8.33 nM 1.65% | 100 nM -1.57% | 833.33 nM -6.16% | 10000 nM -6.11%

O=C1c2ccccc2C(=O)c2ccccc21 [anthraquinone]
inactive: 1 nM -2.37% | 8.33 nM -0.48% | 100 nM -1.17% | 833.33 nM 1.54% | 10000 nM 0.18%

Cc1cnc(C(=O)N[C@H]2CCCCC/C=C\[C@@H]3C[C@@]3(C(=O)NS(=O)(=O)C3CC3)NC(=O)[C@@H]3C[C@@H](Oc4nc5ccccc5c5ccccc45)CN3C2=O)cn1 [paritaprevir]
inactive: 1 nM -1.75% | 8.33 nM -2.06% | 100 nM -0.72% | 833.33 nM 0.24% | 10000 nM 1.71%

CCOC(=O)Nc1ccc(NCc2ccc(F)cc2)nc1N [flupirtine]
inactive: 1 nM 0.67% | 8.33 nM 0.58% | 100 nM -1.4% | 833.33 nM 0.07% | 10000 nM 1.37%

[O-][S+](c1ccccc1)c1ccc2nnnn2n1 (stereo not given)
inactive: 1 nM 2.27% | 8.33 nM 2.68% | 100 nM 0.02% | 833.33 nM 1.7% | 10000 nM 14%

C[C@H](NC[C@H](O)CP(=O)(O)Cc1ccccc1)c1ccc(Cl)c(Cl)c1
inactive: 1 nM 2.41% | 8.33 nM 3.89% | 100 nM 1.35% | 833.33 nM 1.79% | 10000 nM 4.47%

OC[C@H]1OC(O)[C@H](O)[C@@H](O)[C@@H]1O (stereo not given in full) [dextrose]
inactive: 1 nM 0.5% | 8.33 nM -0.54% | 100 nM 0.12% | 833.33 nM -9.41% | 10000 nM -1.07%

CCCCn1ccc(N2CCC(c3ccccc3)CC2)c(Cl)c1=O
inactive: 1 nM 1.82% | 8.33 nM 3.38% | 100 nM 1.99% | 833.33 nM 1.64% | 10000 nM -5.17%

C[N+](C)(C)CCOC(=O)CCC(=O)OCC[N+](C)(C)C [succinylcholine-chloride]
inactive: 1 nM 2.27% | 8.33 nM -1.42% | 100 nM -2.35% | 833.33 nM 0.85% | 10000 nM 0.28%

COC(=O)Nc1nc2cc(Sc3ccccc3)ccc2[nH]1 [fenbendazole]
inactive: 1 nM 0.07% | 8.33 nM -1.31% | 100 nM 0.21% | 833.33 nM 0.61% | 10000 nM -0.61%

COc1cc2nccc(Oc3ccc(NC(=O)C4(C(=O)Nc5ccc(F)cc5)CC4)cc3)c2cc1OC [cabozantinib]
inactive: 1 nM 1.77% | 8.33 nM 1.83% | 100 nM -0.89% | 833.33 nM -1.04% | 10000 nM -14.2%

Cc1ccc(S(=O)(=O)/C=C/C#N)cc1
active: 10000 nM 18.8%
inactive: 1 nM 0.18% | 8.33 nM -2.24% | 100 nM 0.01% | 833.33 nM 4.59%

O=C(O)CCCN1CCC(O[C@@H](c2ccc(Cl)cc2)c2ccccn2)CC1 [bepotastine]
inactive: 1 nM -0.92% | 8.33 nM 2.31% | 100 nM 0.31% | 833.33 nM 2.01% | 10000 nM -0.07%

Cc1ccc(-c2nc3ccc(C)cn3c2CC(=O)N(C)C)cc1
inactive: 1 nM 0.77% | 8.33 nM 1.21% | 100 nM 0.45% | 833.33 nM 1.14% | 10000 nM -2.98%

N#CN=C(NCCCCCCOc1ccc(Cl)cc1)Nc1ccncc1
inactive: 1 nM 0.77% | 8.33 nM -0.03% | 100 nM -4.25% | 833.33 nM -15% | 10000 nM -17.4%

O=C1CCCC(=O)C1C(=O)c1ccc(C(F)(F)F)cc1[N+](=O)[O-] [nitisinone]
inactive: 1 nM 0.39% | 8.33 nM 0.93% | 100 nM -0.21% | 833.33 nM 0.01% | 10000 nM -1.34%

CNC(=O)[C@H](Cc1ccccc1)NC(=O)[C@H](CC(C)C)[C@H](CSc1cccs1)C(=O)NO [batimastat]
inactive: 1 nM -1.9% | 8.33 nM -1.84% | 100 nM -3.51% | 833.33 nM -9.99% | 10000 nM -12.5%

CC(C)c1ccc(C(=O)N=C(N)N)cc1S(C)(=O)=O [cariporide]
inactive: 1 nM 0.61% | 8.33 nM 4.56% | 100 nM 2.44% | 833.33 nM 1.5% | 10000 nM -0.17%

COc1cccc(NC(=O)/C=C/c2ccc(Cl)cc2)c1
inactive: 1 nM -1.02% | 8.33 nM -1.96% | 100 nM -1% | 833.33 nM -0.56% | 10000 nM -4.87%

Cc1c(C(=O)N2CCOc3ccc(-c4ccc(N)nc4)cc3C2)ccc(S(C)(=O)=O)c1F
inactive: 1 nM -2.79% | 8.33 nM 1.25% | 100 nM -0.37% | 833.33 nM 0.13% | 10000 nM 1.3%

COc1cc(N2CCC(N3CCN(C)CC3)CC2)ccc1Nc1ncc(Cl)c(Nc2ccccc2P(C)(C)=O)n1 [brigatinib]
inactive: 1 nM 0.45% | 8.33 nM -1.85% | 100 nM -2.21% | 833.33 nM -0.42% | 10000 nM -5.17%

O=C(Nc1cc(C(F)(F)F)cc(C(F)(F)F)c1)c1cc(Cl)ccc1O [IKK-2-inhibitor-V]
inactive: 1 nM -4.92% | 8.33 nM -2.65% | 100 nM 1.55% | 833.33 nM 10.7% | 10000 nM 4.63%

Cc1ccsc1C(=CCCN1CCC[C@@H](C(=O)O)C1)c1sccc1C [tiagabine]
inactive: 1 nM 1.59% | 8.33 nM 1.98% | 100 nM 0.33% | 833.33 nM -3.02% | 10000 nM 0.65%

C#C[C@]1(O)C=C[C@H]2[C@@H]3CCC4=CC(=O)CC[C@@H]4[C@H]3CC[C@@]21CC [gestodene]
inactive: 1 nM 0.01% | 8.33 nM 1.99% | 100 nM -0.48% | 833.33 nM -1.22% | 10000 nM 1.3%

Cc1nc2ccc(Oc3ccc(F)cc3)cc2c(=O)n1C[C@H]1CCCN(C(C)C)C1
inactive: 1 nM 0.11% | 8.33 nM 0.49% | 100 nM 1.67% | 833.33 nM 0.07% | 10000 nM -5.71%

Cc1c(Cn2c(C)nc3c(C(=O)O)cc(N4CCOCC4)cc32)cccc1C(F)(F)F
inactive: 1 nM 1.56% | 8.33 nM 4.39% | 100 nM 3.91% | 833.33 nM -2.09% | 10000 nM -2.66%

Cc1c[nH]c(=O)n(CCCN2CCN(c3ccccc3OCC(F)(F)F)CC2)c1=O
inactive: 1 nM -2.56% | 8.33 nM 0.88% | 100 nM -3.18% | 833.33 nM -1.23% | 10000 nM -1.99%

C[C@@H]1COCCN1c1cc(=O)n2c(n1)N(Cc1cncc(Cl)c1)[C@H](C(F)(F)F)CC2
active: 10000 nM 44.4%
inactive: 1 nM -2.96% | 8.33 nM 2.22% | 100 nM -0.24% | 833.33 nM 7.24%

N#Cc1ccc(Cn2cncc2CN2CCN(c3cccc(Cl)c3)C(=O)C2)cc1
inactive: 1 nM 3.21% | 8.33 nM 3.01% | 100 nM 0.11% | 833.33 nM -2.48% | 10000 nM -1.12%

COc1ccc(Oc2c(Cl)cnn(C3c4ccccc4-c4ccccc43)c2=O)cc1
inactive: 1 nM -3.45% | 8.33 nM -3.66% | 100 nM 0.55% | 833.33 nM -0.63% | 10000 nM -0.88%
